Laboratory results taken from PubChem BioAssay (EPA / NIEHS).
Several values for one entry are separate records, joined by “and”; a condition that tells them apart may be missing. Identical values can stand only once. Records with an inconclusive call do not appear. Activity calls are given as the source filed them. Rule for the calls, unless noted: active = hit-call score of the fitted dose curve at least 0.9, where 1 is the maximum; inactive = score below 0.9.

What was measured:
[1] = molecular target: Retinoic acid receptor alpha (Homo sapiens) (UniProt P10276); test: ATG_DR5_RAR_CIS: Attagene CIS-FACTORIAL HepG2 Assay for human Retinoic Acid Receptor Alpha (RARE), DR5 submotif (AID 2282934); conditions: HepG2 Attagene cis-factorial RARE DR5 reporter, mRNA; actives raise or lower the signal
Chain of Retinoic acid receptor alpha (Homo sapiens) (P10276 whole entry, looked up): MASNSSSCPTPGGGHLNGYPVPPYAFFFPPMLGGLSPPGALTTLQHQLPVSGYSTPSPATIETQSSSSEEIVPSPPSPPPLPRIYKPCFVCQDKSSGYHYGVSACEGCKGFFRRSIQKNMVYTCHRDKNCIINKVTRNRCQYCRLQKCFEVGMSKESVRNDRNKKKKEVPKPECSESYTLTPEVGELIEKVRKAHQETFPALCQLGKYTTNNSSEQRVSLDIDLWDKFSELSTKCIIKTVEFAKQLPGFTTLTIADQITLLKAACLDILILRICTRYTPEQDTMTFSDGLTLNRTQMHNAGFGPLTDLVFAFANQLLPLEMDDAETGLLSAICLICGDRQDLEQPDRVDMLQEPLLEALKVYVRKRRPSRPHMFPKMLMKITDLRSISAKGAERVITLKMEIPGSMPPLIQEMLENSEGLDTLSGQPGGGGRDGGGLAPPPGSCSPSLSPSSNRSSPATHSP
In short: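 Endpoint fitted in both directions relative to DMSO as negative control. It reflects DR5 cis-element reporter mRNA induction in transiently transfected HepG2 cells, measured 24 h after dosing through RT-PCR and fluorescent capillary electrophoresis.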

[2] = molecular target: Hepatocyte nuclear factor 6 (Homo sapiens) (UniProt Q9UBC0); test: ATG_HNF6_CIS: Attagene CIS-FACTORIAL HepG2 Assay for human Hepatocyte Nuclear Factor 6 (HNF6) (AID 2282952); conditions: HepG2 Attagene cis-factorial HNF6 reporter transcription; actives raise or lower the signal
Chain of Hepatocyte nuclear factor 6 (Homo sapiens) (Q9UBC0 whole entry, looked up): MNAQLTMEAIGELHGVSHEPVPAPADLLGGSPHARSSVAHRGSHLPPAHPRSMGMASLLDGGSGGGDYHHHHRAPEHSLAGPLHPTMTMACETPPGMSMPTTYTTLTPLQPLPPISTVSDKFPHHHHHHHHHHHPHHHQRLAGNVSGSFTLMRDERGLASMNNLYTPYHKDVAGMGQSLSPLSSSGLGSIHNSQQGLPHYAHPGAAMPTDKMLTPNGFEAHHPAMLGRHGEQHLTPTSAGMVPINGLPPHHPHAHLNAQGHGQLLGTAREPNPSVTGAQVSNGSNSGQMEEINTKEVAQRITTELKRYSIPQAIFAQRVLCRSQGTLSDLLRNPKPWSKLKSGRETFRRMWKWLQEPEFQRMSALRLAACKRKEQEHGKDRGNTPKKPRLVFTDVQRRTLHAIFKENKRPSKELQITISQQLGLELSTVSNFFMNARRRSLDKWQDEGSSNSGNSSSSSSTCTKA
In short: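 Cells are HepG2 carrying transiently transfected cis-promoter reporter units. Treatment lasts 24 h, after which reporter transcripts are reverse-transcribed, amplified, FAM-labelled and sized by capillary electrophoresis. DMSO serves as baseline.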

[3] = molecular target: Glucocorticoid receptor (Homo sapiens) (UniProt P04150); test: ATG_GR_TRANS: Attagene TRANS-FACTORIAL HepG2 Assay for human Glucocorticoid Receptor (GR) (AID 2282978; active = hit-call score of the fitted dose curve at least 0.9, where 1 is the maximum;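 note: activators score as hits since higher reporter transcript over DMSO is fitted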); conditions: HepG2 Attagene TRANS GR reporter, mRNA transcription
Chain of Glucocorticoid receptor (Homo sapiens) (P04150 whole entry, looked up): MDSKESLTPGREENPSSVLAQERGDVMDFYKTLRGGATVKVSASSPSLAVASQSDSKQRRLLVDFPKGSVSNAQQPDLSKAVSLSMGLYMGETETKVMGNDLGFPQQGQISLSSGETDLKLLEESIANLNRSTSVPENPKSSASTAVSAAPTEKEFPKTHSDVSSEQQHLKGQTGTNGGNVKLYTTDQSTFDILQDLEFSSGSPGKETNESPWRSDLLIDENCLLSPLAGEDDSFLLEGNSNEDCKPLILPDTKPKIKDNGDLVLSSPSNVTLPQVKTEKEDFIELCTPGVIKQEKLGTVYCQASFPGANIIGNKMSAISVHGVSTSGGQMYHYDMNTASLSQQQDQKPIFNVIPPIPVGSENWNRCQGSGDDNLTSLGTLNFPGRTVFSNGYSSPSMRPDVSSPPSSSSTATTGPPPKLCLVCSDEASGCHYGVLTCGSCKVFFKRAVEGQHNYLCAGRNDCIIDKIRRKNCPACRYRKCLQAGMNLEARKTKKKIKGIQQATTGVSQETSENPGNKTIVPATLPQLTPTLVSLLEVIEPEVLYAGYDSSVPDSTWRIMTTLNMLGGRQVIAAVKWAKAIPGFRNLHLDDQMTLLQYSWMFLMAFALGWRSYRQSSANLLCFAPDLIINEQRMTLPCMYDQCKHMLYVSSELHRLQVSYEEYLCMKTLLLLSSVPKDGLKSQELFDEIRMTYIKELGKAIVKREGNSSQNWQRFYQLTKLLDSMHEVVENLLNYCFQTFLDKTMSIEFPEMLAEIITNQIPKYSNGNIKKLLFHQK
In short: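 Multiplexed TRANS reporter system, HepG2; 24 h exposure; RNA → oligo(dT) RT → reporter-specific PCR → 6-FAM primer extension → HpaI cut → CE fluorescence. Gain-of-signal vs DMSO.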

[4] = molecular target: Nuclear respiratory factor 1 (Homo sapiens) (UniProt Q16656); test: ATG_NRF1_CIS: Attagene CIS-FACTORIAL HepG2 Assay for human Nuclear Respiratory Factor 1 (NRF1) Orphan Gene (AID 2282987); conditions: HepG2 NRF1 cis-element reporter, Attagene multiplex; actives raise or lower the signal
Chain of Nuclear respiratory factor 1 (Homo sapiens) (Q16656 whole entry, looked up): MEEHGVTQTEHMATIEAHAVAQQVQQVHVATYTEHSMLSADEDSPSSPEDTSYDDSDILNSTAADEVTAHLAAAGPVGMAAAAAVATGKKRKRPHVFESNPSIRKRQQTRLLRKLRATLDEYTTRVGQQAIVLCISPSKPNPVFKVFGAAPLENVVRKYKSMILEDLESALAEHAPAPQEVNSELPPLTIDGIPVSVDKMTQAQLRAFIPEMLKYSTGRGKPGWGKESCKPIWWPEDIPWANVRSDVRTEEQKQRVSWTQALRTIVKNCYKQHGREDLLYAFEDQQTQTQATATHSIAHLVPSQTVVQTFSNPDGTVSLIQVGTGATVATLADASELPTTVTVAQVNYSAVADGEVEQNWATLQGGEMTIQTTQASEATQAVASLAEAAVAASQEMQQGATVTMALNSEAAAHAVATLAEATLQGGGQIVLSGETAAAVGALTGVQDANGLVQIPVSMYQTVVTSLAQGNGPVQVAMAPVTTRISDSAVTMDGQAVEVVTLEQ
In short: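 Human hepatoma HepG2 cells carrying transfected promoter-regulated reporter units were incubated with test chemicals for 24 h. Reporter transcripts were measured by RT-PCR plus capillary electrophoresis, and endpoints derived by bidirectional fitting with DMSO as baseline.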

[5] = molecular target: Cellular tumor antigen p53 (Homo sapiens) (UniProt P04637); test: ATG_p53_CIS: Attagene CIS-FACTORIAL HepG2 Assay for human p53 Transcription Factor (AID 2282994); conditions: HepG2 p53 cis-element reporter, Attagene mRNA; actives raise or lower the signal
Chain of Cellular tumor antigen p53 (Homo sapiens) (P04637 whole entry, looked up): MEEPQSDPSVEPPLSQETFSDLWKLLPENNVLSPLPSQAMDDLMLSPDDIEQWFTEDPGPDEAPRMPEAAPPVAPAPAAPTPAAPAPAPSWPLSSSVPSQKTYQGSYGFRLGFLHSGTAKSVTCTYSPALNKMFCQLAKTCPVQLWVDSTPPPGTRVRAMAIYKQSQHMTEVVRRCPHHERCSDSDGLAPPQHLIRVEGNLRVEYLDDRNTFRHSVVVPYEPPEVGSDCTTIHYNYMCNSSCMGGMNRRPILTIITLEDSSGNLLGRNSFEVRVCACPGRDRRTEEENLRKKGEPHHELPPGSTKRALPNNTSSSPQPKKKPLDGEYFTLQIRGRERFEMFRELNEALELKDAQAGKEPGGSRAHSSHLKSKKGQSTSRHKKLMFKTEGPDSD
In short: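 Multiplexed reporter mRNA assay in human HepG2 liver cells; cis-regulated units report endogenous factor activity. Values come from bidirectional curve fitting against DMSO negative control after 24 h treatment.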

[6] = BSK_3C_uPAR: BioMAP Diversity Plus: 3C Assay for Urokinase-type plasminogen activator receptor (uPAR) Biomarker Activity (AID 2282998); conditions: BioMAP 3C HUVEC, uPAR biomarker ELISA; actives raise or lower the signal
In short: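 Dose primary human umbilical vein endothelial cells, incubate 24 h, measure cell-surface uPAR by ELISA, then fit the signal in both directions against the DMSO negative control.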

[7] = BSK_3C_VCAM1: BioMAP Diversity Plus: 3C Assay for Vascular cell adhesion molecule 1 (VCAM1) Biomarker Activity (AID 2282999); conditions: BioMAP 3C HUVEC, VCAM1 ELISA, cytokine-stimulated; actives raise or lower the signal
In short: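 Human umbilical vein endothelial cells were dosed with compound for 24 h, after which cell-surface VCAM-1 was quantified by ELISA. Bidirectional curve fitting used DMSO as negative control and activity baseline.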

[8] = BSK_4H_Eotaxin3: BioMAP Diversity Plus: 4H Assay for Eotaxin 3 Biomarker Activity (AID 2283000); conditions: primary human endothelial cells (HUVEC); actives raise or lower the signal
In short: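 ELISA quantitation of CCL26 (Eotaxin-3) protein from chemically dosed human vascular endothelial cells at 24 h; increases and decreases both scored relative to DMSO-treated baseline.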

[9] = BSK_3C_Proliferation: Cell Proliferation Assessment in the BioMAP Diversity Plus: 3C Assay (AID 2283006); conditions: primary human endothelial cells (HUVEC);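 for AC50: potency may reflect either rise or fall in cell number versus DMSO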
In short: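 Proliferation of human vascular endothelial primary cells after 48 h dosing, quantified as SRB-stained protein at 560 nm relative to DMSO.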

[10] = read-out: Monocyte Chemoattractant Protein-1 (MCP1), CCL2 (gene 6347); test: BSK_4H_MCP1: BioMAP Diversity Plus: 4H Assay for Monocyte Chemoattractant Protein-1 (MCP1) Biomarker Activity (AID 2283018); conditions: primary human endothelial cells (HUVEC); actives raise or lower the signal
In short: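 Readout: MCP-1 ELISA on compound-treated HUVEC, sampled 24 h post-dosing. Baseline and negative control DMSO; bidirectional fit. Overt toxicity checked alongside by sulforhodamine B protein staining at time of biomarker measurement.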

[11] = read-out: Monokine induced gamma interferon (MIG), CXCL9 (gene 4283); test: BSK_3C_MIG: BioMAP Diversity Plus: 3C Assay for Monokine induced gamma interferon (MIG) Biomarker Activity (AID 2283021); conditions: primary human endothelial cells (HUVEC); actives raise or lower the signal
In short: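 After 24 h of treatment, human umbilical vein endothelial cultures (3C system) had their MIG biomarker level determined by ELISA, with DMSO serving as negative control.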

[12] = BSK_3C_SRB: Viability Assessment in the BioMAP Diversity Plus: 3C Assay (AID 2283023); conditions: primary human endothelial cells (HUVEC);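 note: fitted both ways against DMSO so a hit may be signal rise or drop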
In short: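 Overt cytotoxicity is gauged in parallel confluent HUVEC cultures by SRB total-protein staining at the time of biomarker measurement, 24 h after dosing. Gain or loss of signal is fitted versus DMSO.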

[13] = BSK_BE3C_SRB: Viability Assessment in the BioMAP Diversity Plus: BE3C Assay (AID 2283028); conditions: primary human bronchial epithelial cells;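 for AC50: fitted both ways so AC50 may mark signal gain or loss versus DMSO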
In short: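 SRB total-protein staining (0.1%, after TCA fixation) of chemically dosed human bronchial epithelial primary cells at 24 h; DMSO serves as the negative control for bidirectional curve fitting.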

[14] = read-out: Monokine induced gamma interferon (MIG), CXCL9 (gene 4283); test: BSK_BE3C_MIG: BioMAP Diversity Plus: BE3C Assay for Monokine induced gamma interferon (MIG) Biomarker Activity (AID 2283035); conditions: primary human bronchial epithelial cells; actives raise or lower the signal
In short: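 ELISA read-out of MIG in human lung bronchial epithelial primary cultures, 24 h post-dosing. Bidirectional curve fit vs DMSO baseline.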

[15] = read-out: Urokinase-type plasminogen activator receptor (uPAR), PLAUR (gene 5329); test: BSK_BE3C_uPAR: BioMAP Diversity Plus: BE3C Assay for Urokinase-type plasminogen activator receptor (uPAR) Biomarker Activity (AID 2283039); conditions: primary human bronchial epithelial cells; actives raise or lower the signal
In short: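 A uPAR ELISA serves as the readout, taken 24 h after treating primary human bronchial epithelial cells. Responses in either direction are fitted against DMSO, which defines baseline activity.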

[16] = read-out: Tissue plasminogen activator (tPA), PLAT (gene 5327); test: BSK_BE3C_tPA: BioMAP Diversity Plus: BE3C Assay for Tissue plasminogen activator (tPA) Biomarker Activity (AID 2283041); conditions: primary human bronchial epithelial cells; actives raise or lower the signal
In short: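 Bidirectional curve fitting relative to DMSO defined activity, with tPA detected by ELISA in chemically treated human bronchial epithelial primary cells at 24 hours.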

[17] = read-out: Interleukin-8 (IL8), CXCL8 (gene 3576); test: BSK_CASM3C_IL8: BioMAP Diversity Plus: CASM3C Assay for Interleukin-8 (IL8) Biomarker Activity (AID 2283042); conditions: primary human coronary artery smooth muscle cells; actives raise or lower the signal;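 note: IL-8 protein level quantified by ELISA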
[18] = read-out: Human Leukocyte Antigen - DR isotype (HLADR), HLA-DRA (gene 3122); test: BSK_CASM3C_HLADR: BioMAP Diversity Plus: CASM3C Assay for Human Leukocyte Antigen - DR isotype (HLADR) Biomarker Activity (AID 2283043); conditions: primary human coronary artery smooth muscle cells; actives raise or lower the signal;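 note: cell-surface HLA-DR protein level quantified by ELISA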
CD69, CD69 (gene 969) = test: BSK_SAg_CD69: BioMAP Diversity Plus: SAg Assay for CD69 Biomarker Activity (AID 2283089); conditions: primary human HUVEC with PBMC; actives raise or lower the signal;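 for AC50: cell surface CD69 protein quantified by ELISA with fluorescence detection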
In short: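 ELISA, fluorescence read-out: CD69 on human umbilical vein endothelial cell + PBMC co-culture, 24 h post-dosing. Gain or loss of signal fitted bidirectionally against DMSO baseline.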

[19] = ATG_RORE_CIS: Attagene CIS-FACTORIAL HepG2 Assay for human RAR-related Orphan Receptor Element (RORE) (AID 2282959); conditions: HepG2 Attagene cis-factorial RORE reporter, mRNA; actives raise or lower the signal
In short: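 Multiplexed reporter assay measuring mRNA induction from a cis promoter element in transiently transfected HepG2 cells after 24 h treatment. Detection via RT-PCR and capillary electrophoresis fluorescence; DMSO serves as baseline.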

Measured: AC50

CCC(C)(CCC(C)C)C(=O)O (configuration not stated)
inactive: [1]

CCC(=O)OCc1ccc(OC)cc1
inactive: [1] | [2] | [3] | [4] | [5]

Cc1c(C(N)=O)cc([N+](=O)[O-])cc1[N+](=O)[O-]
not listed: [1] | [2] | [3] | [4] | [5] | [19]
inactive: all other assays above

CCCCCCC1CCCC(=O)O1 (configuration not stated)
active: [19] 19.8 µM
inactive: [1] | [2] | [3] | [4] | [5]

CC(C)C1OCCN1CCOC(=O)NCCCCCCNC(=O)OCCN1CCOC1C(C)C (configuration not stated)
not listed: [1] | [2] | [3] | [4] | [5] | [19]
inactive: all other assays above

O=[N+]([O-])c1cc(S(=O)(=O)Nc2ccccc2)ccc1Nc1ccccc1
inactive: [7] | [11] | [17] | [18]
active: [6] 26 µM and 17.8 µM | [8] 26.6 µM and 25.5 µM | [9] 30.6 µM and 30.9 µM | [10] 27.8 µM and 20 µM | [12] 30.3 µM and 30.8 µM | [13] 27.5 µM and 31.7 µM | [14] 31 µM and 34.2 µM | [15] 32.4 µM and 31.6 µM | [16] 34 µM and 29.7 µM | CD69, CD69 (gene 969) 22 µM and 18 µM

CCOc1ccc2c(c1)C(C)CC(C)(C)N2 (configuration not stated)
inactive: [1] | [19] | [4]
